Assay [1] has as its system XIP peptide (Xip251-270) binding. Description: small-molecule binders of XIP peptide, primary screen, biochemical, small-molecule microarray, fluorescence 635/667 nm, 0.1 µg/mL protein (AID 1182). The following applies: fluorescent protein binding, 635 nm, higher = more signal, called active from +8 up or from −8 down.
In assay [2] the test system is XIP peptide (Xip251-270). Description: small-molecule binders of XIP peptide, primary screen, biochemical, small-molecule microarray, fluorescence 635/667 nm, 0.5 µg/mL protein (AID 1183). The following applies: small-molecule microarray binding, fluorescence 635 nm; higher = more signal.
The nature of assay [3]: Plasmodium falciparum growth inhibition, primary screen, strain 3D7, DAPI fluorescence, 100 nL (AID 1184).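 Note: parasites grown inside human red blood cells in medium with human serum.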 The note with it: P. falciparum 3D7 growth, 3 d, higher = more signal.
Assay [4] addresses Homeobox protein Hox-A13 (Mus musculus) (UniProt Q62424). Description: inhibitors of HoxA13-DNA binding, primary screen, biochemical, fluorescence polarization, labeled oligonucleotide (AID 1185). The following applies: 15 min, higher = more signal, called active from +8 up or from −8 down. (In general: Fluorescence polarisation rises when a labelled molecule tumbles more slowly, as on binding a larger partner.)

Assay [5] is described as follows: inhibitors of hydroxyurea-induced Chk1 phosphorylation, primary screen, imaging, HeLa, phospho-Chk1 antibody, percent positive cells (AID 1186). The note with it: hydroxyurea-induced phospho-Chk1 immunofluorescence imaging, higher = more signal.
Assay [6] is described as follows: inhibitors of hydroxyurea-induced Chk1 phosphorylation, primary screen, imaging, HeLa, phospho-Chk1 nuclear intensity (AID 1187). The following applies: hydroxyurea-induced phospho-Chk1 immunofluorescence imaging, higher = more signal.

SMILES strings stand for the structures. Calls of active or inactive are those of the source. Unless noted, the rule behind the calls is not given here.

Chain of Homeobox protein Hox-A13 (Mus musculus) (Q62424 whole entry, looked up): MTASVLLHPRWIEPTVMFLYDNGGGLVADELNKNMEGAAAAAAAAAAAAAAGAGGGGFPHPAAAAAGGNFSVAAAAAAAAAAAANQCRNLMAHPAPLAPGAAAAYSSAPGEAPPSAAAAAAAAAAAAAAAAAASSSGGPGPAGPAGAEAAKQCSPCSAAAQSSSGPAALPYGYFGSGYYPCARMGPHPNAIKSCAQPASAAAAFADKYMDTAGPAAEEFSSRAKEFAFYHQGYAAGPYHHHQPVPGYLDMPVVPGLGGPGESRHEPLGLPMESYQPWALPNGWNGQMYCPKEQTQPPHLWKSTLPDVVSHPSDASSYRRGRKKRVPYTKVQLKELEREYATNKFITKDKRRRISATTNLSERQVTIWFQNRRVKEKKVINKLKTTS

Turning to `C=CC1(C(=O)OC)CC=C(C(=O)OC)CC1` (stereo unspecified), the composite z-score is 0.552 (inactive) in assay [1] and 0.992 in assay [2]. The z-score in assay [3] is 0.928; in assay [4], -1.09 (inactive); in assay [5], -1.36 (inactive); in assay [6], -1.26 (inactive).
As for `C=CCOC(=O)[C@H]1[C@@H]2C(=O)O[C@@H](c3ccccc3)[C@@H](c3ccccc3)N2[C@@H](c2ccc(OCCOC(=O)[C@H]3C[C@H]4C(=O)N[C@@H](CCCCNC(C)=O)C(=O)N4[C@H]3c3ccc(O)cc3)cc2)[C@]12C(=O)Nc1ccc(I)cc12`, the results for the composite z-score in assay [1] and in assay [2] were 0.159 (inactive) and 0.671, respectively. For the same compound, the z-score in assay [3] is -1.39; in assay [4], 5.87 (inactive); in assay [5], -0.484 (inactive); in assay [6], -0.782 (inactive).
Turning to `O=C1C2C=CC(C(O)CCc3ccccc3)N(Nc3ccccc3F)C2C(=O)N1c1ccccc1` (stereo unspecified), the composite z-score was 0.605 (inactive) in assay [1] and 0.524 in assay [2]. Besides, the z-score in assay [3] was -0.0934; in assay [4], -2.76 (inactive); in assay [5], 0.652 (inactive); in assay [6], 0.699 (inactive).
On to `COCCOC(=O)N1C(=O)[C@@]2(c3cc(C#CCCO)ccc31)[C@H](C(=O)N1CCCCCCC1)[C@H]1C(=O)O[C@H](c3ccccc3)[C@H](c3ccccc3)N1[C@@H]2c1ccc(OCCO)cc1`, for which the results for the composite z-score in assay [1] and in assay [2] were 1.29 (inactive) and 0.666, respectively. Moreover, the z-score was -1.5 in assay [3], -11 (active) in assay [4], -0.201 (inactive) in assay [5] and 0.0919 (inactive) in assay [6].
Consider `CC(C)NC(=O)[C@@]1(c2ccc([N+](=O)[O-])cc2)CC(=O)N(C2CCCCC2)[C@@H]1c1ccc(CO)cc1I`, for which the results for the composite z-score in assay [1] and in assay [2] were 0.46 (inactive) and 0.697, respectively. Besides, the z-score in assay [3] is -1.63; in assay [4] it was -4.64 (inactive); in assay [5] it was 0.1 (inactive); in assay [6] it was 0.635 (inactive).
Consider `C=C(COC)/C(=C/C[C@@H](OC(C)=O)c1ccc(OCCO)cc1)c1cnc2ccccc2c1`, for which the figures for the composite z-score in assay [1] and in assay [2] were -0.263 (inactive) and 0.554, respectively. Further, the z-score in assay [3] is -3.23; in assay [4] it was -6.01 (inactive); in assay [5], 0.136 (inactive); in assay [6], -0.201 (inactive).
As to `NC(=O)NCC#Cc1ccc2c(c1)[C@]1(C(=O)N2)[C@H](c2ccc(O)cc2)N2[C@H](c3ccccc3)[C@H](c3ccccc3)OC(=O)[C@H]2[C@@H]1C(=O)O`, the composite z-score is -0.211 (inactive) in assay [1] and 0.157 in assay [2]. The z-score was 0.431 in assay [3], -5.27 (inactive) in assay [4], 0.123 (inactive) in assay [5] and 0.094 (inactive) in assay [6].
As to `O=C(N1CCCCC1)[C@]1(Cc2ccccc2)N=C(c2ccc(OCCCO)cc2)O[C@@H]1c1ccccc1`, the composite z-score in assay [1] is 0.0557 (inactive); in assay [2], 0.657. In addition, the z-score in assay [3] was -2.79; in assay [4], -4.71 (inactive); in assay [5], -0.6 (inactive); in assay [6], -0.641 (inactive).
For the compound `COC(=O)[C@@]1(Cc2ccc(OC)cc2)[C@H]2c3cc(C(=O)N4CCCC4)n(CCN4CNCC4=O)c3C[C@H]2CN1C(=O)c1ccccc1`, the composite z-score was 0.281 (inactive) in assay [1] and -0.35 in assay [2]. Also, the z-score in assay [3] was -1.8; in assay [4], -4.34 (inactive); in assay [5], 0.525 (inactive); in assay [6] it was 0.163 (inactive).
In the case of `CC(C)C[C@@H]1NC(=O)[C@@H]2C[C@H](C(=O)NCc3ccc(F)cc3)[C@H](c3cccc(OCCO)c3)N2C1=O`, the figures for the composite z-score in assay [1] and in assay [2] were 0.832 (inactive) and 0.421, respectively. Moreover, the z-score is 0.124 in assay [3], -3.95 (inactive) in assay [4], 0.465 (inactive) in assay [5] and 0.554 (inactive) in assay [6].
In the case of `O=C1C[C@]2(c3ccc([N+](=O)[O-])cc3)C(=O)N(CC(F)(F)F)c3cc(CO)ccc3[C@H]2N1C1CCCCC1`, the results for the composite z-score in assay [1] and in assay [2] were -0.0975 (inactive) and 0.0582, respectively. Moreover, the z-score in assay [3] was -0.762; in assay [4], -1.39 (inactive); in assay [5] it was -0.219 (inactive); in assay [6], -0.125 (inactive).
Take `C=C(/C(=C/C[C@H](OC(C)=O)c1ccccc1OCCO)c1cnc2ccccc2c1)C(C)C`: the figures for the composite z-score in assay [1] and in assay [2] were 0.609 (inactive) and -0.167, respectively. Moreover, the z-score is -2.76 in assay [3], -5.41 (inactive) in assay [4], 0.284 (inactive) in assay [5] and -0.141 (inactive) in assay [6].
On to `CC[C@@H]1C=C(C(=O)O)[C@H](c2ccc(Br)cc2)N1S(=O)(=O)c1ccc(C)cc1`, for which the composite z-score is 0.693 (inactive) in assay [1] and 0.159 in assay [2]. Further, the z-score in assay [3] is -0.737; in assay [4], -3.11 (inactive); in assay [5], -0.0321 (inactive); in assay [6] it was 0.0367 (inactive).
Take `COCCOC(=O)N1C(=O)[C@@]2(c3cc(C#CCC(C(=O)OC)C(=O)OC)ccc31)[C@H](C(=O)Nc1nc3ccccc3s1)[C@H]1C(=O)O[C@H](c3ccccc3)[C@H](c3ccccc3)N1[C@@H]2c1ccccc1OCCO`: the values for the composite z-score in assay [1] and in assay [2] were 1.95 (inactive) and 0.813, respectively. In addition, the z-score in assay [3] was -1.8; in assay [4] it was 3.19 (inactive); in assay [5], 0.0747 (inactive); in assay [6] it was 0.233 (inactive).
Turning to `CCCCCN1CC=CC23O[C@@H]4/C=C\CCC(C)OC(=O)C4[C@H]2C(=O)N(C(C)CO)[C@@H]3C1=O` (stereo partly specified), the composite z-score in assay [1] was 0.176 (inactive); in assay [2], 0.0664. In addition, the z-score is -0.107 in assay [3], -4.77 (inactive) in assay [4], -0.808 (inactive) in assay [5] and -0.732 (inactive) in assay [6].
For the compound `Cc1ccc([C@@H]2C[C@@H](Sc3ccccc3)[C@H](C(=O)O)CN2S(=O)(=O)c2ccc(C)cc2)cc1`, the composite z-score in assay [1] is 0.571 (inactive); in assay [2] it was 0.8. Moreover, the z-score in assay [3] is -0.706; in assay [4] it was -7.26 (inactive); in assay [5] it was 0.57 (inactive); in assay [6] it was 0.498 (inactive).
Regarding `COCCOC(=O)N1C(=O)[C@@]2(c3cc(C#Cc4ccc(OC)cc4)ccc31)[C@H](c1ccc(O)cc1)N1[C@H](c3ccccc3)[C@H](c3ccccc3)OC(=O)[C@H]1[C@@H]2C(=O)N1CCc2cc(OC)c(OC)cc2C1`, the composite z-score was 0.109 (inactive) in assay [1] and 0.629 in assay [2]. In addition, the z-score was -2.17 in assay [3], -1.71 (inactive) in assay [4], 0.264 (inactive) in assay [5] and 0.948 (inactive) in assay [6].
On to `CO[C@H]1O[C@H](CO)[C@@H](OC(=O)Nc2ccc(C(F)(F)F)cc2)[C@H](OC(=O)Nc2ccc3c(c2)OCO3)[C@@H]1OC(=O)Nc1ccc2c(c1)OCO2`, for which the composite z-score was 1.42 (inactive) in assay [1] and 0.901 in assay [2]. In addition, the z-score is -2.09 in assay [3], -5.46 (inactive) in assay [4], -0.328 (inactive) in assay [5] and -0.0864 (inactive) in assay [6].
`COC(=O)[C@@]1(Cc2ccc(F)cc2)[C@H]2c3cc(C(=O)N(C)C)n(Cc4cc(F)c(F)c(F)c4)c3C[C@H]2CN1C(=O)c1ccccc1`: the composite z-score in assay [1] is 0.0639 (inactive); in assay [2] it was 0.626. In addition, the z-score is -1.66 in assay [3], -3.48 (inactive) in assay [4], 0.0893 (inactive) in assay [5] and 0.175 (inactive) in assay [6].
With `CN1C(=O)C2C=CC(C(O)c3ccccc3)N(N(c3ccccc3)c3ccccc3)C2C1=O` (stereo unspecified), the composite z-score is -0.274 (inactive) in assay [1] and -0.0284 in assay [2]. For the same compound, the z-score in assay [3] was 0.796; in assay [4], -1.72 (inactive); in assay [5], 0.812 (inactive); in assay [6], 0.606 (inactive).
As to `COCCOC(=O)N1C(=O)[C@@]2(c3ccccc31)[C@H](c1ccccc1OCCO)N1[C@H](c3ccccc3)[C@H](c3ccccc3)OC(=O)[C@H]1[C@@H]2C(=O)N1CCN(c2ncccn2)CC1`, the composite z-score was 1.04 (inactive) in assay [1] and 0.799 in assay [2]. Besides, the z-score in assay [3] is -2.2; in assay [4] it was -1.99 (inactive); in assay [5] it was 0.0172 (inactive); in assay [6], 0.0629 (inactive).
Take `COc1cc2c(cc1OC)CN(C(=O)[C@H]1[C@@H]3C(=O)O[C@@H](c4ccccc4)[C@@H](c4ccccc4)N3[C@@H](c3ccc(O)cc3)[C@]13C(=O)Nc1ccccc13)CC2`: the values for the composite z-score in assay [1] and in assay [2] were 0.602 (inactive) and 0.755, respectively. The z-score in assay [3] is -0.044; in assay [4], -2.37 (inactive); in assay [5], -0.169 (inactive); in assay [6] it was -0.238 (inactive).
In the case of `CN1C(=O)C2C=CC(C(O)c3ccc([N+](=O)[O-])cc3)N(N3CCCCC3)C2C1=O` (stereo unspecified), the composite z-score in assay [1] was 0.0993 (inactive); in assay [2] it was 0.471. In addition, the z-score in assay [3] is -0.114; in assay [4], -3.98 (inactive); in assay [5], -0.224 (inactive); in assay [6], -0.167 (inactive).
Regarding `COc1ccc(C#Cc2ccc3c(c2)[C@]2(C(=O)N3)[C@H](c3ccccc3OCCO)N3[C@H](c4ccccc4)[C@H](c4ccccc4)OC(=O)[C@H]3[C@@H]2C(=O)Nc2nc3ccccc3s2)cc1`, the composite z-score in assay [1] was 0.881 (inactive); in assay [2] it was 0.68. Besides, the z-score is -1.9 in assay [3], 2.72 (inactive) in assay [4], 0.165 (inactive) in assay [5] and 0.265 (inactive) in assay [6].
As for `CCS[C@H]1[C@@H](C(=O)O)[C@H](c2ccc(C)cc2)N(S(=O)(=O)c2ccc(C)cc2)[C@@H]1CC`, the composite z-score was 0.458 (inactive) in assay [1] and 0.327 in assay [2]. The z-score in assay [3] is 0.184; in assay [4], -2.35 (inactive); in assay [5], -0.72 (inactive); in assay [6] it was -0.307 (inactive).
Take `C[N+](C)(C)CCCCNC(=O)[C@@H]1C[C@@H]2C(=O)N[C@@H](Cc3ccccc3)C(=O)N2[C@@H]1c1cccc(OCCO)c1`: the composite z-score in assay [1] was 1.09 (inactive); in assay [2] it was 0.645. The z-score in assay [3] was -0.421; in assay [4], -2.57 (inactive); in assay [5], 0.367 (inactive); in assay [6] it was 0.276 (inactive).

The record behind these values is PubChem BioAssay.
